Assay outcomes: PubChem BioAssay, National Center for Advancing Translational Sciences (NCATS)
A selection: hits, their analogues and other compounds. The true share with any hit is near 2.6%.
GLP1R ag: activates the human GLP-1 receptor; HEK293 GLP-1R CRE-luciferase, luminescence, 4-6 h; cells express a hypersensitive GLP-1R form; Potency, µM (doses to about 45.6 µM), for inactives: at the highest dose activation, usual class: activators; actives 0.007% (n = 380,000); AID 624172; also: % of control where 0% means no effect
Target sequence (P43220 whole entry, looked up): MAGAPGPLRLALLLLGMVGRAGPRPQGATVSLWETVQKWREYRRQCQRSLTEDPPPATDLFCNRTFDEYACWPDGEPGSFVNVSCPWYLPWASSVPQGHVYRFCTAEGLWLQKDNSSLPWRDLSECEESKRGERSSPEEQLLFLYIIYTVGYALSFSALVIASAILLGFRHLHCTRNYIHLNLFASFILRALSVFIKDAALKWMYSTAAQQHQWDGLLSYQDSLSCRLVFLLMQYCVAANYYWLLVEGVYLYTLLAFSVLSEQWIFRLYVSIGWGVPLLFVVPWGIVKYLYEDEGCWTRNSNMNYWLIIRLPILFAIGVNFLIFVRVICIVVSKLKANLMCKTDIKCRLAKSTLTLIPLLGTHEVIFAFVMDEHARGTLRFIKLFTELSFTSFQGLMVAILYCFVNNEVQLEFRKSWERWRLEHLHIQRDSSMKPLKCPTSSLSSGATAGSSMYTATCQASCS
BRCA1 expr up: BRCA1 expression activation; AID 624202; actives 1.1% (n = 380,000); Potency, µM (series often up to 46.1 µM), for inactives: top-dose activation, actives largely listed as activators; MCF7-BRCA1-FFLuc reporter, luminescence, 48 h; response scale: scaled: vehicle 0%, 10 µM genistein 100%; also: nearly all actives have a fitted effect of over 80% in size
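Activators of BRCA1 expression were detected as increased firefly luciferase luminescence in engineered MCF7 cells after 48 h compound incubation. Signals were scaled to genistein 10 microM as full activation.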
GLP1R inv ag: acts as inverse agonist at human GLP-1 receptor; P43220; HEK293 GLP-1R CRE-luciferase, luminescence, 24 h; GLP-1R form is constitutively active; Potency, µM (titrated, usually from 38.3 µM), without a hit: at the highest dose activity change, negative = inhibition, most hits filed as inhibitors; actives 1.6% (n = 410,000); AID 624417; also: % is scaled to controls: 0 for no effect and ±100 for the full control effect; nearly all actives have a fitted effect of over 55% in size
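qHTS in 1536-well format: reporter HEK293 cells expressing constitutive GLP-1R activity in DMEM + 10% Nu serum, 24 hr with compounds at 37 deg C, luminescence read after 12 min with detection reagent.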
GLP1R cytotox: cytotoxicity in counter-screen for GLP-1R inverse agonists; HEK293 cAMP-luciferase reporter cells, luminescence, 24 h; Potency, µM (titrated, usually from 38.3 µM), for the others: at the top dose activity change, negative = inhibition, hits mostly inhibitors; actives 0.13% (n = 410,000); AID 624418;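 also: loss of luciferase light is scored as toxicity; % is scaled to controls: 0 for no effect and ±100 for the full control effect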
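Luminescence readout: signal drop marks cytotoxicity. Plated cells grew 12 h at 37 °C, 5% CO2, received 23 nL compound for 24 h, then got luciferase reagent, read after 12 min at RT.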
* hit, by the source's call; ? = inconclusive; . = not tested or not shown; [ ] = dose if it differs, or a comment. Calls follow the shape of the dose curve; as a rule, active = well fitted curve in the direction sought with a large enough effect; inconclusive = small, poorly fitted or top-dose-only effect, or another doubt; inactive = no such curve, though single readings can be large; an effect the other way counts as inactive or inconclusive. Potency is read from the fitted curve at half-maximal effect.

SMILES | GLP1R ag | BRCA1 expr up | GLP1R inv ag | GLP1R cytotox
Cc1cc(Nc2ccccc2C(=O)O)n(-c2cccc(Cl)c2)n1 | -8% | -35% | -35% | 2%
Cc1cccc(NC(=O)CSc2nc3c(oc4ccccc43)c(=O)n2-c2ccccc2)c1C | . | -15% | 2% | -17%
C=CCn1c(COc2ccc(Cl)cc2)nnc1SCC(=O)N/N=C/c1cccc(O)c1 | 0% | -11% | ? | -14%
Cc1ccc(-n2ncc3c(SCc4ccccc4)ncnc32)cc1 | 5% | 4.5µM* | 66% | 20%
CN(C)C(=O)CSc1nnc(C23CC4CC(CC(C4)C2)C3)o1 | -11% | 10µM* | -14% | 6%
CCOC(=O)c1cccc(NC(=S)NCc2ccc(C)cc2)c1 | 7% | 28% | 7.9µM* | -32%
Cc1ccc(NC(=O)C(c2ccc(Cl)cc2Cl)N2CCCC2)cc1 (stereo not drawn) | -12% | -47% | 10µM* | -7%
O=C(NNCc1ccc(O)cc1)c1ccccc1Cl | -5% | 13µM* | -7% | -2%
CCc1ccccc1NC(=O)Cn1nnc2sc3c(c2c1=O)CCC(C(C)(C)C)C3 (stereo not drawn) | . | . | 11µM* | -14%
C=CCN(Cc1cccc(OC)c1OC)C(=O)Oc1ccccc1 | 7% | -6% | ? | -3%
COc1ccccc1CNC(=O)c1ccccc1C(=O)NC(CC(C)C)C(=O)NCc1ccccc1OC (stereo not drawn) | 9% | 6% | -2% | -7%
O=C(c1ccc(OC2CCN(C/C=C/c3ccc(F)cc3)CC2)cc1)N1CCCC1 | 4% | -26% | 3.2µM* | -22%
CC(C)(C)n1nnnc1C(c1cccs1)N1CCCC2(CCCCC2)C1 (stereo not drawn) | -4% | 9% | 0% | -15%
O=C(Nc1ccc(Cl)cc1)c1ccc(OCC2CCCO2)cc1 (stereo not drawn) | 7% | 4.5µM* | 21% | -2%
COc1ccc(C(CNC(=O)c2cccc(NS(=O)(=O)c3ccccc3)c2)N(C)C)cc1 (stereo not drawn) | 7% | -5% | -21% | -4%
CN(C)C(=O)CNc1ccn2nc(-c3cccc(Cl)c3)cc2n1 | 16% | 5µM* | 2% | 13%
Cc1cc(C)n(CCCN2CCC(C(=O)Nc3cccc(-c4cccc(F)c4)c3)CC2)n1 | -8% | -48% | 7.1µM* | ?
CC1CCN(c2ccccc2NC(=S)NC(=O)c2cccs2)CC1 | 16% | -29% | ? | ?
CC1=C(C(=O)Nc2ccccc2C(=O)NC2CCCCC2C)SCCO1 (stereo not drawn) | 1% | 15% | 10µM* | 0%
Clc1ccc(-c2noc(CN3CCOCC3)n2)cc1 | 2% | 7.9µM* | 16% | -5%
O=C(NCCCN1CCCC1=O)c1cc2c(s1)CCCCC2 | 6% | 11µM* | -3% | -2%
O=C(c1ccc(S(=O)(=O)Cc2cc(F)ccc2F)c([N+](=O)[O-])c1)N1CCCC1 | -4% | -26% | 8.9µM* | ?
Cc1ccc(Cl)cc1N1CCN(S(=O)(=O)c2ccc3c(c2)OCCO3)CC1 | 0% | 13% | 10µM* | 11%
CCn1c2ccc(C)cc2c2nnc(SCCN3CCCCC3)nc21 | 19% | -41% | ? | -1%
O=C(Nc1ccc(Oc2ccccc2)nc1)C1CCN(Cc2ccccc2)CC1 | -3% | -11% | 11µM* | -27%
SMILES | GLP1R ag | BRCA1 expr up | GLP1R inv ag | GLP1R cytotox
CCN(CC)S(=O)(=O)c1ccc(NC(=O)NCc2noc3ccc(C)cc23)cc1 | . | . | 10µM* | -30%
CCCCC(=O)NC(c1ccccc1Cl)c1c(O)ccc2ccccc12 (stereo not drawn) | 5% | -51% | ? | -21%
Cc1cc(/C=C2/C(=N)N3C(=NC2=O)SN=C3S(C)(=O)=O)c(C)n1-c1ccc(F)cc1 | -1% | 7.9µM* | 3% | -7%
C[C@@H]1CN(C(=O)c2cc(COc3cccc(C(F)(F)F)c3)on2)C[C@H](C)O1 | 4% | ? | ? | -12%
CCOC(=O)c1cnc(-n2nc(C)cc2C)nc1NC1CCCC1 | 17% | -3% | 2.5µM* | ?
CCN1C(=O)[C@@H]2[C@@H](c3ccc(-c4ccc(F)cc4)cc3)N3CCC[C@@]3(C(=O)OC)[C@@H]2C1=O | -2% | 0% | -21% | 2%
CN(C)CC/C=C1\c2ccccc2Sc2cc(F)c(Cl)cc21 | 0% | -63% | 7.9µM* | ?
Cc1nn2cc(-c3ccc(Cl)cc3)cnc2c1Cl | 9% | 3.2µM* | 33% | 19%
CCOC(=O)CN1C(=O)C(CC)Oc2ccccc21 (stereo not drawn) | -12% | 1% | -2% | 1%
O=C(O)c1ccccc1N/N=C\c1ccnc2ccccc12 | -40% | ? | 4.5µM* | 54%
O=[N+]([O-])c1cccc(-c2nc(-c3ccccc3)c(-c3cccs3)[nH]2)c1 | -26% | -22% | -10% | 7%
CCCCCCOc1ccc(NC(=O)CC2C(=O)N(CC)C(=S)N2Cc2ccco2)cc1 (stereo not drawn) | -5% | -94% | 7.1µM* | ?
NNC(=O)c1cc2sccc2s1 | 22% | -33% | -9% | ?
CC(=O)N/N=C(\C)c1cccc(C(F)(F)F)c1 | 4% | 12% | 5% | -5%
O=C(NCc1ccco1)C1CCCN1C(=O)Nc1ccc(Br)cc1 (stereo not drawn) | 2% | 0% | 11% | -7%
c1csc(-c2nc(NCC3CCCO3)c3ccccc3n2)c1 (stereo not drawn) | 16% | -17%[36.9 µM] | ? | -12%
Nc1ccc(NC(=O)NC2CCCCC2)cc1 | 2% | 52% | 19% | -2%
CCOc1ccc(NC(=O)COC(=O)c2ccccc2OCc2ccccc2Br)cc1 | . | 0% | . | .
Cc1ccc(-c2onc(C)c2C)cc1S(=O)(=O)N1c2ccccc2CC1C (stereo not drawn) | . | . | 10µM* | 12%
CCN(CC)S(=O)(=O)c1ccc(C(=O)NC(=S)N2CCCCC2C)cc1 (stereo not drawn) | -3% | -2% | -26% | -3%
O=C1C(Br)=C(c2ccccc2)C(c2ccccc2)=C1c1ccccc1 | -2% | 1% | -18% | 11%
COC(=O)c1c(NC(=O)/C(C#N)=C/c2ccccc2)sc2c1CCC2 | . | . | 1% | 15%
CC(C)CC(NC(=O)C(COC(C)(C)C)NC(=O)C(Cc1ccc(O)cc1)NC(=O)C(CO)NC(=O)C(Cc1c[nH]c2ccccc12)NC(=O)C(Cc1cnc[nH]1)NC(=O)C1CCC(=O)N1)C(=O)NC(CCCN=C(N)N)C(=O)N1CCCC1C(=O)NNC(N)=O (stereo not drawn) | 6% | . | . | .
CSc1ncc(Cl)c(C(=O)Nc2c(C(=O)c3ccc(C)c(F)c3)oc3ccccc23)n1 | . | . | 5% | 1%
CC(C)NC(=O)N(C)C[C@H]1Oc2cc(C#Cc3ccc(F)cc3)ccc2S(=O)(=O)N([C@H](C)CO)C[C@H]1C | 6% | -36% | ? | -16%
O=C(Nc1ccccc1Br)c1cnn2c1NC(=C1CC1)C=C2C(F)F | . | -24% | . | .
CCCN(CC(=O)Nc1ccccc1OC)C(=O)c1cc(-c2ccccc2)nn1-c1ccccc1 | 8% | -32% | 10µM* | 4%
COc1cc(NC(=O)c2ccc(Cl)cc2)c(OC)cc1NC(=O)CN1CCCCC1 | 19% | 44% | 3.5µM* | ?
